Rows were chosen to be rich in hits. Some 4% of all compounds tested hit in one or more screens of this group.
TIM10 inh – growth inhibitors of isogenic TIM10 control yeast, primary screen, counter-screen for tim10-1 yeast inhibitor project, luminescence, uHTS; S. cerevisiae TIM10 strain growth, BacTiter-Glo luminescence, 24 h; inhibition, % at 10 µM; 330,000 compounds, 1.4% hits;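 active means inhibition of 40% or more at the single tested concentration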;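 further: wild-type TIM10 isogenic control strain grown at permissive 25 °C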
tim10-1 inh – growth inhibitors of tim10-1 mutant yeast, primary screen, luminescence, uHTS. S. cerevisiae tim10-1 ts strain growth, BacTiter-Glo, 24 h. inhibition, % at 20 µM. 330,000 compounds, 2.2% hits. AID 463190, 2010;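 active means inhibition of at least 40%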;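 further: mutant grown at 25 °C; 0% = DMSO wells with yeast and 100% = wells holding no yeast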
tim23-1 inh – growth inhibitors of tim23-1 mutant yeast, primary screen, luminescence, uHTS | S. cerevisiae tim23-1 growth, BacTiter-Glo luminescence, 24 h | 330,000 compounds, 1.3% hits | inhibition, % at 20 µM;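 active means growth inhibition of the mutant yeast at or above 50%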;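 further: temperature-sensitive mutant grown at 25 °C; plate controls were DMSO-treated mutant yeast for no effect and medium wells lacking yeast for full effect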
NALP1 yeast inh – NALP1 inflammasome inhibitors in reconstituted yeast, colorimetric, S. cerevisiae, triplicate retest | S. cerevisiae NALP1/ASC/caspase-1 growth, X-gal OD620, 72 h | inhibition, % at 10 µM | 280,000 compounds, 0.61% hits | AID 2071, 2009; in the data active means inhibition mostly above about 24%, no sharp cut-off; inactive means mostly below about 32%
NALP3 yeast inh – NALP3 inflammasome inhibitors in reconstituted yeast, primary screen, luminescence, uHTS; Yeast reconstituted NLRP3/ASC/caspase-1, beta-gal luminescence, 24 h; inhibition, % at 10 µM; 330,000 compounds, 0.39% hits; AID 2825, 2010;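 active means inhibition of 50% or more; inactive means inhibition below 50%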;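 further: plate controls were induced DMSO wells for no effect and uninduced yeast grown without galactose for full effect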
tim10-1 confirm – growth inhibitors of tim10-1 mutant yeast, confirmation, single concentration, luminescence, S. cerevisiae. S. cerevisiae tim10-1 ts strain growth, BacTiter-Glo, 24 h. inhibition, % at 20 µM. 7,400 compounds, 56% hits. shares compounds with tim10-1 inh;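 active means inhibition of yeast growth at or above a set limit in either of two repeat tests at 20 µM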;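 further: tim10-1 mutant grown at permissive 25 °C to find synthetic lethal compounds; 0% = DMSO yeast wells and 100% = medium wells without yeast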
TIM10 conf – growth inhibitors of wild-type TIM10 yeast, confirmation, counter-screen for tim10-1 synthetic lethality project, single concentration, luminescence, S. cerevisiae. shares compounds with TIM10 inh. 4,600 compounds, 63% hits. S. cerevisiae tim10 strain growth, BacTiter-Glo luminescence, 24 h. inhibition, % at 10 µM;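 active means inhibition of yeast growth at or above a set limit in either of two replicates at 10 µM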;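 further: this counterscreen used the strain with wild-type TIM10; 0% = yeast with DMSO and 100% = medium wells lacking yeast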
Starred values were filed as active, the others as inactive; . = no result shown.

SMILES	TIM10 inh	tim10-1 inh	tim23-1 inh	NALP1 yeast inh	NALP3 yeast inh	tim10-1 confirm	TIM10 conf
O=C(Nc1ccccc1C(=O)N/N=C/c1ccco1)c1ccc(Cl)cc1	21.6	39.5	40.1	19.5	-10.5	.	.
CS(=O)(=O)N(CC(=O)NCCSCc1ccccc1)c1ccccc1Br	4.4	-1.4	5.4	15.1	8.7	.	.
CC12CCC(C(=O)N3CCN(C(c4ccccc4)c4ccccc4)CC3)(OC1=O)C2(C)C (stereo not given)	27.5	41.3*	34.3	-0.6	8.9	15.2	.
Cc1ccc2c(c1)-n1c(nc3cc(F)ccc3c1=O)C(Cc1ccc(O)cc1)NC2=O (stereo not given)	4.2	-3.5	-13.6	.	-14.6	.	.
CCOC(=O)C1=NN(c2ccccc2C)C2=NC(C)=C(C(=O)OC)C(c3cccs3)N12 (stereo not given)	41.6*	40.8*	37.2	1.8	3.8	17.8	20.3
Cc1cc(C)cc(OCCNC(=O)c2cc(S(=O)(=O)N3CCOCC3)ccc2F)c1	13.3	20.3	17.8	-1.0	15.2	.	.
Cc1ccsc1C1Nc2ccccc2-c2nc3ccccc3n21 (stereo not given)	54.3*	51.3*	49.8	35.4	20.5	39.0*	-16.3
Cc1ccc(S(=O)(=O)N(CC(=O)N2CCOCC2)c2ccc(C(C)C)cc2)cc1	9.7	18.7	16.7	-5.8	8.9	.	.
Cc1ccsc1C(C(=O)NC1CCCCC1)N(C(=O)c1csnn1)C1CC1 (stereo not given)	-5.6	17.0	28.6	-2.7	7.1	.	.
CCOC(=O)Cc1csc(NC(=S)NC(=O)c2ccccc2)n1	50.7*	47.0*	26.5	1.4	2.8	30.1	35.3*
Cn1c(N2CCN(S(=O)(=O)c3ccc(F)cc3)CC2)nc2ccccc21	-13.0	-2.0	-2.1	-2.2	3.2	.	.
CCCCCCCCC[n+]1cccc2c3ccccc3ccc21	-53.2	16.4	-51.6	24.6	37.1	.	.
N#CCC1c2ccccc2CCN1C(=O)Nc1ccc(C(F)(F)F)cc1 (stereo not given)	33.9	46.4*	37.3	39.4	-4.0	40.8*	.
Cc1ccc(-c2csc3ncnc(NCCN4CCOCC4)c23)cc1	15.7	19.8	-43.6	10.0	20.2	.	.
COc1ccc(OC)c(CCNC(=O)Cn2cccc2C(=O)c2ccccc2)c1	-5.7	17.4	6.5	4.1	10.5	.	.
Clc1ccc2c(N/N=C/c3cccnc3)ccnc2c1	71.4*	51.3*	39.7	7.7	25.5	56.8*	79.4*
Cc1ccc(-c2csc(-c3c[nH]c4ccccc34)n2)c(C)c1	42.8*	41.3*	40.7	-7.7	28.6	38.7*	47.6*
S=c1nc(C23CC4CC(CC(C4)C2)C3)[nH][nH]1	6.1	12.7	10.8	.	4.9	.	.
Cc1cc(N)n2nc(C)c(-c3ccccc3)c2n1	.	.	.	19.4	.	.	.
CC(C)C(OC(=O)c1cc2sccc2n1C)C(=O)NCC1CCCO1 (stereo not given)	3.4	10.4	15.7	4.9	19.7	.	.
CCN1c2ccccc2-c2nc3ccccc3n2C1c1cccs1 (stereo not given)	26.7	40.3*	38.3	46.9	26.4	16.5	.
Nc1nc(Sc2ccc([N+](=O)[O-])cc2[N+](=O)[O-])n[nH]1	3.6	7.1	10.8	.	12.6	.	.
Cc1nn(C(C)(C)C)c(OC(=O)c2ccc(Br)o2)c1Sc1ccccc1	40.7*	41.2*	43.0	6.1	-1.7	36.1*	36.0*
CCOc1cc2c(cc1/C=C1/NC(=O)N(CC(=O)OC)C1=O)OCO2	1.4	0.7	9.4	-7.6	-6.6	.	.
O=c1ccc2cc(S(=O)(=O)N3CCN(c4cc(Cl)ccc4Cl)CC3)ccc2o1	42.0*	41.6*	25.4	6.7	5.2	23.9	38.8*
SMILES	TIM10 inh	tim10-1 inh	tim23-1 inh	NALP1 yeast inh	NALP3 yeast inh	tim10-1 confirm	TIM10 conf
O=C(c1ccc([N+](=O)[O-])s1)N1CCN(c2ccccc2)CC1	60.1*	52.6*	31.4	24.6	11.7	47.2*	49.6*
CC1CC(C)(C)NC(=S)N1CC(=O)N1CCN(Cc2ccc3c(c2)OCO3)CC1 (stereo not given)	9.1	11.6	12.2	-12.7	5.0	.	.
CCOC(=O)c1c(CSc2ccc(CC)cc2)oc2ccc(O)c(CN(C)C)c12	55.1*	49.2*	24.2	15.6	26.7	57.6*	64.8*
O=C1OCC(CO)(CO)N=C1NNc1ccc(Cl)c(Cl)c1	42.4*	48.7*	8.0	21.3	38.2	-4.2	41.0*
c1ccc2c(c1)nc(N1CCOCC1)c1c3ccccc3[nH]c21	49.0*	40.3*	44.1	15.6	24.8	20.6	61.0*
Cc1ccc(S(=O)(=O)/C=C/c2ccccc2)cc1	18.4	47.9*	47.7	26.5	21.6	25.6	.
CCc1nnc(NC(=O)C2COc3ccccc3O2)s1 (stereo not given)	8.8	22.3	28.2	24.0	10.1	.	.
Oc1ccccc1-c1n[nH]c(=S)n1Cc1ccccc1	16.2	4.7	4.5	-1.8	7.9	.	.
CCCCn1c(N)c(N(CCC(C)C)C(=O)C2=COCCO2)c(=O)[nH]c1=O	1.3	-11.3	-6.4	12.8	12.6	.	.
CCCCCC(=O)NC(=S)Nc1cccc(C(C)=O)c1	42.9*	40.0	42.4	23.2	4.4	29.4	25.2
Cc1ccc(C(C)C)c(OCc2nn(CC(=O)c3ccc(OC(F)F)cc3)c3[n+]2CCCCC3)c1	21.8	29.9	17.0	-23.7	0.1	.	.
CC(C)NC(=O)c1ccccc1S(=O)(=O)c1ccccc1C#N	-10.9	-14.3	-3.0	4.9	18.7	.	.
CCc1ccc(NC(=O)c2noc(C(C)C)c2[N+](=O)[O-])cc1	46.4*	52.0*	41.9	1.0	-12.5	44.1*	32.7*
CCN(CC(=O)Nc1cc(C)nn1-c1nc(C)cc(C)n1)Cc1ccccc1	43.6*	43.7*	29.4	4.0	9.1	19.0	-26.6
CCc1cccc2c(C(=O)COC(=O)c3ccc([N+](=O)[O-])s3)c[nH]c12	73.8*	63.5*	-93.2	100.7	46.9	23.2	75.7*
COc1ccccc1NC(=O)c1ccc2c(c1)N(CC(=O)NC(C)C)C(=O)C(C)(C)O2	2.2	8.9	-6.9	5.4	16.3	.	.
CC1CCN(C(=S)c2cn(Cc3ccccc3F)c3ccccc23)CC1	41.7*	43.0*	22.3	-4.6	8.5	31.5*	22.9
CC1CCc2nc3ccccc3c(C(=O)OCC(=O)NC3CCS(=O)(=O)C3)c2C1 (stereo not given)	-2.7	12.0	-5.2	-9.2	-0.8	.	.
N/C(=N\OC(=O)CCCOc1ccccc1)c1ccccc1	51.0*	44.1*	40.8	14.1	14.1	37.1*	34.5*
COc1ccccc1/C=C/C(=O)c1ccc(NC(C)=O)cc1	43.7*	42.8*	33.3	32.7	1.6	24.2	-3.0
